According to PubChem BioAssay (NCATS):
Inconclusive results are not listed. Calls of active or inactive are those of the source. Calls follow the shape of the dose curve; as a rule, active = well fitted cell-killing curve with a large enough effect; inconclusive = small, poorly fitted or top-dose-only effect, or effect the other way; inactive = no such curve, though single readings can be large or run the other way.

Assay: qHTS of pediatric cancer cell lines to identify multiple opportunities for drug repurposing: Confirmatory screen for NB-EBc1 cells (AID 1347115);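 also: cells exposed to compound for 48 h before the viability read; nearly all actives have a fitted effect of over 45% in size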
Conditions: NB-EBc1 neuroblastoma cells, viability (cytotoxicity); series mostly up to 45.9 µM; activity change, negative = cytotoxic: at the top concentration
Text: Drug repurposing or repositioning has been offered as a strategy for drug development in oncology programs. This approach has special potential for childhood cancers and other rare or orphan diseases, where the expected return on new drug development has been a disincentive to pharmaceuticals.
In this project we exploit the poly-pharmacology of drugs to discover new indications via phenotypic screening of a panel of 19 well-characterized cell lines derived from solid tumors seen in children and adolescents. The goal is to identify approved drugs with previously unrecognized anticancer properties that has the potential to reveal new mechanisms and biological processes involved in carcinogenesis or drug resistance. We employed a titration-based paradigm (quantitative high-throughput screening or qHTS), where all compounds were tested at multiple concentrations for their effect on cell viability. Concentration-response curves (CRCs) were derived directly from the primary screen, and both potency and efficacy values were used to identify compounds with robust bioactivity profiles. We screened the NIH Chemical Genomics Center (NCGC) Pharmaceutical Collection (NPC) and Mechanism Interrogation Plate (MIPE) small molecule collections of approved and investigational compounds against these cell lines; and measured metabolically active cells after 48 hours of compound treatment as a proxy for cell viability.
Assay Submitter: Nathalia J. Martinez, National Center for Advancing Translational Sciences, National Institutes of Health, Rockville, MD, USA; email: natalia.martinez@nih.gov
[1] Shen, M et al. Quantitative high-throughput phenotypic screening of pediatric cancer cell lines identifies multiple opportunities for drug repurposing. Oncotarget 2017 Dec 19;9(4):4758-4772. PMID 29435139.
The cells were obtained from University of North Carolina (UNC), Pediatric Preclinical Testing Program (PPT), and Coriell Institute (CI).
qHTS cell viability assay:
Cells were assayed in growth media at a density of 500-1,000 cells/well. Five microliters of cells were dispensed into 1,536-well, white, solid-bottom, TC-treated plates (Greiner Bio One) using a multidrop dispenser and incubated at 37 degrees C, 5% CO2, under a humidified atmosphere for 5 hours. Twenty-three nanoliters of compounds and controls (neutral control DMSO or positive control bortezomib at final concentration of 2.3 µM) were subsequently transferred by Kalypsys pintool. For primary screens, the MIPE collection was tested at 11-point dilutions (final concentrations range from 0.78 nM to 46 µM) and the NPC collection at 8-point dilutions (final concentrations range from 0.59 nM to 46 µM). Compounds tested in follow-up screens were assayed at 11-point dilutions. Cells were incubated for 48 hours, followed by addition of 3 µL of CellTiter-Glo (Promega). After a 15 min incubation at room temperature, samples were analyzed for luminescence intensity using a ViewLux High-throughput CCD imager equipped with clear filters.
% is scaled to controls: 0 for no effect and ±100 for the full control effect; potency is read from the fitted curve at half-maximal effect.

Q: Which “activity change, negative = cytotoxic” value does the source give for `Cc1nc(Nc2n[nH]c3c2CN(C(=O)N[C@H](CN(C)C)c2ccccc2)C3(C)C)c2sccc2n1` here?
A: The value was -1.58% (inactive).

Q: Which “activity change, negative = cytotoxic” value does the source give for `Cc1c(NC(=O)OC[C@@H]2COCCN2)cn2ncnc(Nc3ccc4c(cnn4Cc4cccc(F)c4)c3)c12` here?
A: Its value is -31.2% (inactive).

Q: With `Cn1c(=O)n(-c2ccc(C(C)(C)C#N)cc2)c2c3cc(-c4cnc5ccccc5c4)ccc3ncc21` as the compound, how does the Potency read?
A: The Potency was 7.37 µM (active).

Q: With `C[C@@]12O[C@@H](C[C@]1(O)CO)n1c3ccccc3c3c4c(c5c6ccccc6n2c5c31)CNC4=O` as the compound, how does the Potency read?
A: The Potency was 5.85 µM (active).

Q: With `Cc1cc(N2CCOCC2)cc2[nH]c(-c3c(NC[C@@H](O)c4cccc(Cl)c4)cc[nH]c3=O)nc12` as the compound, how does the Potency read?
A: Its Potency is 1.17 µM (active).

Q: Which Potency does the source give for `Nc1ncnc2c1c(-c1cnc3[nH]ccc3c1)nn2C1CCCC1` here?
A: Its Potency is 10.4 µM (active).

Q: For `C#Cc1cccc(Nc2ncnc3cc(OC)c(OCCCCCCC(=O)NO)cc23)c1`, which Potency is on record?
A: Its Potency is 1.7 µM (active).

Q: For `COc1ccc(-n2nc(C(N)=O)c3c2C(=O)N(c2ccc(N4CCCCC4=O)cc2)CC3)cc1`, which “activity change, negative = cytotoxic” value is on record?
A: Its value is -8.18% (inactive).

Q: With `CCOc1cc2ncc(C#N)c(Nc3ccc(F)c(Cl)c3)c2cc1NC(=O)C=CCN(C)C` as the compound, how does the “activity change, negative = cytotoxic” value read?
A: Its value is -89.1% (inactive).

Q: With `CN(C)Cc1c(C(=O)NCCOc2ccc(C(=O)NO)cc2)oc2ccccc12` as the compound, how does the Potency read?
A: The Potency was 1.85 µM (active).

Q: For `O=C(Nc1cc(C(F)(F)F)cc(C(F)(F)F)c1)c1cc(Cl)ccc1O`, which Potency is on record?
A: The Potency was 2.93 µM (active).

Q: For `CCN1CCN(Cc2ccc(-c3cc4c(N[C@H](C)c5ccccc5)ncnc4[nH]3)cc2)CC1`, which Potency is on record?
A: The Potency was 38 µM (active).

Q: With `CCNC(=O)Nc1ccc2ncc(Nc3ccc(C)cc3)nc2n1` as the compound, how does the “activity change, negative = cytotoxic” value read?
A: Its value is 8% (inactive).

Q: For `COC(=O)c1ccc2c(C(=Nc3ccc(N(C)C(=O)CN4CCN(C)CC4)cc3)c3ccccc3)c(O)[nH]c2c1`, which “activity change, negative = cytotoxic” value is on record?
A: The value was -29.4% (inactive).

Q: For `CNC(=O)CN1CCC(Oc2cc3c(Nc4cccc(Cl)c4F)ncnc3cc2OC)CC1`, which Potency is on record?
A: The Potency was 4.65 µM (active).

Q: Which Potency does the source give for `COc1cccc2c(NCc3ccccc3)nc(-n3c(N)nc4ccccc43)nc12` here?
A: The Potency was 8.27 µM (active).

Q: With `CC1=C(CO)C(=O)O[C@@H]([C@@H](C)[C@H]2CC[C@H]3[C@@H]4C[C@H]5O[C@]56[C@@H](O)C=CC(=O)[C@]6(C)[C@@H]4CC[C@]23C)C1` as the compound, how does the “activity change, negative = cytotoxic” value read?
A: The value was -11.1% (inactive).

Q: Which “activity change, negative = cytotoxic” value does the source give for `OCCCNc1cc(-c2ccnc(Nc3cccc(Cl)c3)n2)ccn1` here?
A: Its value is -24% (inactive).

Q: Which Potency does the source give for `C=CC(=O)Nc1cc2c(Nc3ccc(F)c(Cl)c3)ncnc2cc1C#CC(C)(C)N1CCN(C)CC1` here?
A: Its Potency is 15.1 µM (active).

Q: With `Cc1c(C)n(Cc2ccc(-c3ccccc3C(=O)O)cc2)c2ccc(C(=O)N[C@@H](C)c3ccc([N+](=O)[O-])cc3)cc12` as the compound, how does the “activity change, negative = cytotoxic” value read?
A: The value was -15.8% (inactive).

Q: For `CC(C)(C)NC(=O)[C@H]1CN(Cc2cccnc2)CCN1C[C@@H](O)C[C@@H](Cc1ccccc1)C(=O)N[C@H]1c2ccccc2C[C@H]1O`, which “activity change, negative = cytotoxic” value is on record?
A: Its value is -18.1% (inactive).

Q: Which Potency does the source give for `C=CC(=O)Nc1cccc(Oc2nc(Nc3ccc(N4CCN(C)CC4)cc3)ncc2Cl)c1` here?
A: The Potency was 18.5 µM (active).

Q: For `COC(=O)[C@]12CCC(C)(C)C[C@@H]1[C@@H]1C(=O)C=C3[C@@]4(C)C=C(C#N)C(=O)C(C)(C)[C@@H]4CC[C@@]3(C)[C@]1(C)CC2`, which Potency is on record?
A: Its Potency is 5.85 µM (active).

Q: For `CCc1c2c(nc3ccc(O)cc13)-c1cc3c(c(=O)n1C2)COC(=O)[C@]3(O)CC`, which Potency is on record?
A: Its Potency is 0.001 µM (active).

Q: For `COc1cccc2nc(-c3cccs3)nc(NN3C(=O)C=C(C)C3=O)c12`, which Potency is on record?
A: Its Potency is 2.08 µM (active).

Q: Which Potency does the source give for `CC(C)[C@H](C(=O)Nc1ccc(C(=O)NO)cc1)c1ccccc1` here?
A: Its Potency is 0.928 µM (active).

Q: With `CC1(C)CCC(c2ccc(Cl)cc2)=C(CN2CCN(c3ccc(C(=O)NS(=O)(=O)c4ccc(N[C@H](CCN5CCOCC5)CSc5ccccc5)c(S(=O)(=O)C(F)(F)F)c4)cc3)CC2)C1` as the compound, how does the “activity change, negative = cytotoxic” value read?
A: The value was 2.49% (inactive).

Q: Which Potency does the source give for `COc1cc2c(Oc3ccc(-c4cnc(Nc5ccc(F)cc5)n(C)c4=O)cc3F)ccnc2cc1OCCCN1CCOCC1` here?
A: Its Potency is 18.5 µM (active).

Q: For `CC[C@@H]1C(=O)N(C)c2cnc(Nc3ccc(C(=O)NC4CCN(C)CC4)cc3OC)nc2N1C1CCCC1`, which Potency is on record?
A: The Potency was 3.29 µM (active).

Q: With `COc1cccc(Nc2c(C(N)=O)cnc3c(C)cc(S(=O)(=O)c4cccc(C(=O)N(C)C)c4)cc23)c1` as the compound, how does the “activity change, negative = cytotoxic” value read?
A: The value was -0.0194% [at 29.6 µM] (inactive).

Q: For `CN1CC[C@@H](c2c(O)cc(O)c3c(=O)cc(-c4ccccc4Cl)oc23)[C@@H](O)C1`, which “activity change, negative = cytotoxic” value is on record?
A: The value was -25.6% (inactive).

Q: With `Cc1ccc(NC(=O)C2(c3ccc4c(c3)OC(F)(F)O4)CC2)nc1-c1cccc(C(=O)O)c1` as the compound, how does the “activity change, negative = cytotoxic” value read?
A: Its value is 5.17% (inactive).

Q: With `Nc1ccccc1NC(=O)c1ccc(CNc2nccc(-c3cccnc3)n2)cc1` as the compound, how does the “activity change, negative = cytotoxic” value read?
A: Its value is -90.7% (inactive).

Q: For `Nc1ccccc1NC(=O)c1ccc(CNC(=O)OCc2cccnc2)cc1`, which Potency is on record?
A: The Potency was 30.2 µM (active).

Q: With `Cc1cnc(Nc2ccc(F)cc2Cl)nc1-c1c[nH]c(C(=O)N[C@H](CO)c2cccc(Cl)c2)c1` as the compound, how does the “activity change, negative = cytotoxic” value read?
A: Its value is -72.4% (inactive).

Q: For `CC(C)c1nn(-c2c(Cl)cccc2Cl)c2nc(Cc3ccc(OCCO)cc3)[nH]c(=O)c12`, which “activity change, negative = cytotoxic” value is on record?
A: Its value is -23.1% (inactive).

Q: For `Cc1cnc(-c2cnc(NCCNc3ccc(C#N)cn3)nc2-c2ccc(Cl)cc2Cl)[nH]1`, which Potency is on record?
A: Its Potency is 14.7 µM (active).

Q: For `O=C(C=Cc1cccc(S(=O)(=O)Nc2ccccc2)c1)NO`, which Potency is on record?
A: Its Potency is 2.14 µM (active).

Q: Which Potency does the source give for `C=C1C(=CC=C2CCC[C@]3(C)[C@@H]([C@H](C)C=C[C@H](C)C(C)C)CC[C@@H]23)C[C@@H](O)C[C@@H]1O` here?
A: The Potency was 4.14 µM (active).

Q: With `CC[C@@H]1C(=O)N(C)c2cnc(Nc3ccc(C(=O)NC4CCC(N5CCN(CC6CC6)CC5)CC4)cc3OC)nc2N1C(C)C` (stereo not given in full) as the compound, how does the “activity change, negative = cytotoxic” value read?
A: Its value is 2.17% (inactive).
